This test has as its target Histone deacetylase 8 (Homo sapiens) (UniProt Q9BY41). The experiment in a line: HDAC8 deacetylase inhibition, profiling panel, selectivity assay for E-cadherin restoration project, biochemical, human (AID 651908).

Calls of active or inactive are those of the source. No rule for the calls is given here.

Chain of Histone deacetylase 8 (Homo sapiens) (Q9BY41 whole entry, looked up): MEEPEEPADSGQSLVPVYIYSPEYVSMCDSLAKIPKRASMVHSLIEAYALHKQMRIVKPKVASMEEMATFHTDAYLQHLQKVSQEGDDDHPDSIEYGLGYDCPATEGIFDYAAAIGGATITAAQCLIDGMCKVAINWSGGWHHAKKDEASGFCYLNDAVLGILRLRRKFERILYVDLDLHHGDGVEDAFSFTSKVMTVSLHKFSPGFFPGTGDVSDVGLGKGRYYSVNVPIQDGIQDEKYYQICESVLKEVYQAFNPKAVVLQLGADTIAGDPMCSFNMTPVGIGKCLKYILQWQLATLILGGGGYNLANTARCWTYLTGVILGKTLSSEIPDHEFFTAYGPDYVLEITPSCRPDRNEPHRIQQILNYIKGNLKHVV

For `O=C(NCCCNC(=O)c1ccc[nH]c1=O)c1cc(-c2ccccc2)on1`, the call was inactive.

The values are drawn from PubChem BioAssay AID651908 (Vanderbilt Specialized Chemistry Center, 2012).
